Source: PubChem (National Center for Advancing Translational Sciences (NCATS))
The entries come from a sample that favours hits as a whole.
Marburg entry inh – qHTS for inhibitors of binding or entry into cells for Marburg Virus; Marburg virus pseudotyped entry inhibition, cell reporter; Potency, µM (doses to about 37.8 µM), inactives show at the highest dose activity change, negative = inhibition, usual class: inhibitors; 1.8% of 300,000 active; AID 540276, 2011; calls by dose curve; tested in HEK293 cells; note: potency is the fitted concentration of half-maximal effect; % is set by controls: 0 for no effect and ±100 for the full control effect
Vaccinia Venus – qHTS for Stage-Specific Inhibitors of Vaccinia Orthopoxvirus: Venus Reporter Primary qHTS; Potency, µM (titrated, usually from 36.5 µM), inactives show at the top dose activity change, negative = inhibition, actives largely listed as inhibitors; Vaccinia virus Venus reporter expression, fluorescence; 0.46% of 330,000 active; AID 720580, 2013; calls by dose curve; tested in A549 cells; note: potency is the fitted concentration of half-maximal effect; % is set by controls: 0 for no effect and ±100 for the full control effect; nearly all actives have a fitted effect of over 30% in size
VACV mCherry inh – qHTS for Stage-Specific Inhibitors of Vaccinia Orthopoxvirus: mCherry Reporter Primary qHTS. Vaccinia virus mCherry reporter infection, fluorescence. Potency, µM (top dose mostly 36.5 µM), for the others: at the top dose activity change, negative = inhibition, hits mostly inhibitors. 0.63% of 310,000 active. AID 720579, 2013; calls by dose curve; tested in A549 cells; note: potency is the fitted concentration of half-maximal effect; % is set by controls: 0 for no effect and ±100 for the full control effect; nearly all actives have a fitted effect of over 35% in size
CHX counter – Cycloheximide Counterscreen for Small Molecule Inhibitors of Shiga Toxin; max response, %; cell reporter, cycloheximide protein synthesis inhibition counterscreen; 12% of 300,000 active; in the data active = max response mostly above about 13%, no sharp cut-off; inactive = mostly below about 14%; note: read at 38.3 µM for the half of the compounds with a filed dose; 0% is about no effect
Shiga inhibitor – A qHTS for Small Molecule Inhibitors of Shiga Toxin; Vero cells, Shiga toxin protein synthesis inhibition reporter; inhibition, % at 38.7 µM; 9.2% of 290,000 active; in the data active = inhibition mostly above about 28%, no sharp cut-off; inactive = mostly below about 43%; note: 0% is about no effect
LASV entry inh – qHTS for Inhibitors of binding or entry into cells for Lassa Virus. Lassa virus pseudotype entry inhibition, cell reporter. Potency, µM (highest dose often 37.9 µM), for the others: at the top dose activity change, negative = inhibition, hits mostly inhibitors. 1.2% of 300,000 active. AID 540256, 2011; calls by dose curve; tested in HEK293 cells; note: potency is the fitted concentration of half-maximal effect; % is set by controls: 0 for no effect and ±100 for the full control effect; nearly all actives have a fitted effect of over 50% in size
An asterisk follows results filed as active; i = inactive; u = inconclusive; x = not tested or not shown; [ ] = another dose, or the depositor's remark.

SMILES	Marburg entry inh	Vaccinia Venus	VACV mCherry inh	CHX counter	Shiga inhibitor	LASV entry inh
CC(=C/c1ccccc1)/C=N/NC(=O)c1ccc2nc[nH]c2c1	u	-14.2%	-14.9%	17.5*	50.6*	u
O=C(N/N=C1\C[C@@H](O)[C@@H](O)[C@@H]2[C@@H]3C(=O)N(C4CCCCC4)C(=O)[C@@H]3CC[C@@H]12)OCc1ccccc1	-13.2%[14.2 µM]	x	x	x	x	x
COc1cc2ncn(-c3cc(OC(C)c4ccccc4Cl)c(C(N)=O)s3)c2cc1OC (stereo unspecified)	x	x	x	x	x	2.5µM*
O=C(/C=C/Nc1cccc([N+](=O)[O-])c1)c1ccco1	u	-10.2%	-4.9%	x	x	-17.0%
COc1ccc(OC)c(CN2CCOc3ccc(C(O)c4cccnc4)cc3C2)c1 (stereo unspecified)	x	-13.3%	-22.5%	x	x	x
O=C(NCc1cccnc1)c1cc2nc(-c3cccs3)cc(C(F)(F)Cl)n2n1	9.2%[46.1 µM]	-12.2%	i	-4.3	-8.2	u
O=C(COc1ccccc1)Nc1ccc2c(c1)Cc1cc(NC(=O)COc3ccccc3)ccc1-2	-0.7%	-11.7%	-7.5%	-3.6	20.0	4.4%
CCc1ccc(-c2nc(CS(=O)CC(=O)NCc3cccnc3)c(C)o2)cc1 (stereo unspecified)	27.1%	-8.4%	x	17.6*	16.5	11.3%
CCOC(=O)N/N=C(\C)c1cccs1	u	-1.7%	2.0%	34.7*	95.9*	14.7%
O=C(c1cnccn1)N1CCCC(N2CCN(c3cccc(Cl)c3)CC2)C1 (stereo unspecified)	15.1%	-5.8%	-13.7%	9.6	-16.2	4.2%
CC(=O)OC[C@H]1O[C@H](C#CC(C)(C)C)C=C[C@H]1OC(C)=O	16.1%[14.2 µM]	x	x	x	x	x
O=C(CSc1nc2c([nH]c3ccccc32)c(=O)n1-c1ccc(F)cc1)NCc1ccc(F)cc1	x	-5.3%	-10.8%	x	x	u
CCOC(=O)C(O)(c1ccc(NC(=S)NC(=O)c2ccc(Cl)cc2Cl)cc1)C(F)(F)F (stereo unspecified)	u	u	u	-2.0	-7.1	u
O=C(N/N=C/c1cccc([N+](=O)[O-])c1)C1CC1c1ccccc1 (stereo unspecified)	u	-16.5%	u	-1.1	-8.3	2.24µM*
O=C(CCS(=O)(=O)c1ccccc1)Nc1nc2cc3c(cc2s1)OCO3	-2.7%[46.1 µM]	u	u	34.3*	54.6	-10.8%[46.1 µM]
CCOC(=O)C1CCCN(Cc2nc3ccc([N+](=O)[O-])cc3c(=O)n2-c2ccc(OC)cc2OC)C1 (stereo unspecified)	x	x	x	4.1	-9.5	x
Cc1ccc(SCC(=O)NNC(=O)c2ccccc2)c(C)c1	1.1%[46.1 µM]	-9.4%	i	-1.7	22.4	24.3%[46.1 µM]
COc1cccc(OC)c1C(=O)NNC(=O)c1cccnc1	4.3%	-8.9%	-13.3%	18.2*	-15.3	u
CN(C)c1ccc(C=NNc2ccccn2)c(Cl)c1	u	-9.4%	-12.6%	x	x	20.6%
O=C(c1ccc(Cl)s1)N1CCN(c2nc3ccccc3s2)CC1	3.6%	-13.7%	-9.1%	-0.3	16.3	x
Cc1ccc(-n2ncc3c(NCc4cccnc4)ncnc32)c(C)c1	u	-16.7%	-11.7%	0.4	7.8	u
CC(=O)Nc1ccc(S(=O)(=O)N2CCN(C(C)CCc3ccccc3)CC2)cc1 (stereo unspecified)	13µM*	-28.7%	-27.4%	-3.2	-26.0	16.4µM*
CCCCCCn1ccc(=N)cc1	12.6µM*	u	x	6.8	-9.4	u
O=C1CC(N(O)c2ccccc2)C(=O)N1c1ccc(Cl)c(Cl)c1 (stereo unspecified)	x	x	x	10.0*	17.6	x
Cc1cc(C(=O)Nc2cnc3ccccc3c2)ccc1[N+](=O)[O-]	u	-7.9%	i	53.1*	131.0*	u
SMILES	Marburg entry inh	Vaccinia Venus	VACV mCherry inh	CHX counter	Shiga inhibitor	LASV entry inh
CC(=O)Nc1ccc(SCC(=O)c2ccc(Br)s2)cc1	-2.5%[46.1 µM]	-4.7%	-4.7%	21.2*	36.9*	9.6%
Cc1ccc(NC(=S)NC(=O)c2ccccc2)cc1NC(=S)NC(=O)c1ccccc1	x	u	-22.7%	24.2*	54.0*	x
C=CCn1c(COc2ccc(OC)cc2)nc2ccccc21	x	x	x	44.2*	33.5	x
Cc1ccc(N2C(=O)C3C4C=CC(CNC(=S)Nc5ccc(Cl)cc5)(O4)C3C2=O)cc1 (stereo unspecified)	u	-14.3%	-26.2%	9.6*	-2.2	u
O=C(Nc1ncccn1)c1cccc(F)c1	x	x	x	10.9*	21.5*	x
Cc1cccc(-c2nnc(SCCC(=O)O)o2)c1	u	0.1%	-6.5%	x	x	1.26µM*
CCCCc1nc2cc(C(=O)N3CCCC(COC)C3)ccc2o1 (stereo unspecified)	26.3%	-24.1%	-3.9%	62.6*	73.4*	-14.8%
c1ccc2c(Nc3nnc(-c4ccncc4)s3)cccc2c1	-2.7%	-10.1%	-21.9%	48.0*	33.5*	14.6%
COc1ccc(OCc2cc(C(=O)N(Cc3nccn3C)C(C)C)no2)c2ccccc12	x	x	x	42.9*	46.7*	x
CC(C)(CO)CNC(=O)c1ccc2nc(Cc3cccc(Cl)c3)oc2c1	7.3%	-11.3%	i	11.7	x	-26.3%
Cc1cc(=O)c2cc(C(=O)Nc3ccccc3)ccc2[nH]1	-12.4%[46.1 µM]	-14.3%	-9.8%	x	x	8.7%[46.1 µM]
CC(C)(C)N(Cc1ccccc1)C(=O)COC(=O)c1ccc(N2CCCC2=O)cc1	24.9%[46.1 µM]	-1.2%	-22.0%	x	x	-1.7%[46.1 µM]
CCN(CC)CCNc1ccc(CO)c2oc3ccccc3c(=O)c12	x	u	-5.2%	x	x	x
COc1cccc2c1Oc1ncccc1N(c1ccc(C(=O)NCc3cccc(C)c3)s1)C2	x	-9.1%	7.2%	x	x	-28.7%[46.1 µM]
COCCNC(=O)C1Cc2c(ccc3ccccc23)O1 (stereo unspecified)	-13.2%[46.1 µM]	-12.5%	-16.7%	14.6*	36.6	8.0%
CN(C)CCC(=O)N1c2ccccc2Sc2ccc(Cl)cc21	u	-7.1%	u	-7.6	-6.4	-0.2%
CCN(CC)CCNC(=O)c1ccc(NC(=O)c2ccc(C(=O)c3ccccc3)cc2)cc1	u	-24.9%	-23.1%	x	x	u
Cc1cc(C(=O)OCC(=O)Nc2ccccc2F)c(C)o1	12.7%[46.1 µM]	-19.1%	-7.6%	15.0*	97.6*	16.2%
O=C(Nc1cccc(Cl)c1)N1CCCCCC1	2.4%	-5.1%	-21.8%	14.9*	23.1	2.4%
CCOC(=O)c1c(NC(=O)/C=C\C(=O)O)sc(C)c1-c1ccccc1	-22.6%[46.1 µM]	-10.0%	-4.1%	-2.8	-14.8	-12.9%
Cc1cccc(C(=O)NNc2ncnc3c2cnn3C)c1	-1.9%[46.1 µM]	-3.1%	-3.0%	30.0*	35.6	12.3%
CN(Cc1cccnc1)Cc1cn[nH]c1-c1ccc(-c2ccccc2)cc1	-4.7%	-11.0%	-7.8%	6.6*	26.8	2.1%
COc1ccccc1N1C(=O)NC(=O)/C(=C\c2cnn(-c3ccccc3)c2)C1=O	u	-0.2%	0.5%	13.3	47.5*	4.7%[46.1 µM]
COc1ccc(OC)c(CNc2ccc3c(c2)CCC3)c1	0.6%[46.1 µM]	-7.8%	-9.7%	43.0*	65.8*	-11.6%[46.1 µM]
Cc1cc(C)cc(NC(=O)C2CC23CCN(Cc2ccc4ncccc4c2)CC3)c1 (stereo unspecified)	x	0.0%	-3.3%	x	x	x
Nc1ccc2nc3c(=O)n(C4CCCCC4)c(=O)[nH]c3nc2c1	x	x	x	39.9*	77.9*	x
Cc1ccc2nc(NC(=O)CCNS(=O)(=O)c3cccs3)sc2c1	1.2%	u	u	25.7*	79.4*	-22.4%
Cc1cccc(NC(=O)CSc2nnc3[nH]c(=O)cc(-c4ccccc4)n23)c1C	x	3.3%	i	x	x	6.3%[46.1 µM]
